Reference: PubChem BioAssay AID1851 (National Center for Advancing Translational Sciences (NCATS), 2009)
“And” between values parts separate entries of the source, which are not always exact repeats. Equal values may be shown once. Out of some 16,000 compounds screened, about 5,700 (36%) were called active. Another 24% or so got no clear call; they are omitted. The list shows a part of the results. A number with no mark means an inactive call. The call rests on the fitted dose curve; in most records, active means well fitted curve in the direction sought with a large enough effect; inconclusive means small, poorly fitted or top-dose-only effect, or effect the other way; inactive means no such curve, though single readings can be large or run the other way.

target: Cytochrome P450 1A2 (Homo sapiens) (UniProt P05177); assay: Cytochrome panel assay with activity outcomes; settings: recombinant CYP, pro-luciferin dealkylation, luminescence, p450-cyp1a2; series mostly up to 57.1 µM; activity, negative = inhibition: at the top concentration
Sequence (P05177 whole entry, looked up): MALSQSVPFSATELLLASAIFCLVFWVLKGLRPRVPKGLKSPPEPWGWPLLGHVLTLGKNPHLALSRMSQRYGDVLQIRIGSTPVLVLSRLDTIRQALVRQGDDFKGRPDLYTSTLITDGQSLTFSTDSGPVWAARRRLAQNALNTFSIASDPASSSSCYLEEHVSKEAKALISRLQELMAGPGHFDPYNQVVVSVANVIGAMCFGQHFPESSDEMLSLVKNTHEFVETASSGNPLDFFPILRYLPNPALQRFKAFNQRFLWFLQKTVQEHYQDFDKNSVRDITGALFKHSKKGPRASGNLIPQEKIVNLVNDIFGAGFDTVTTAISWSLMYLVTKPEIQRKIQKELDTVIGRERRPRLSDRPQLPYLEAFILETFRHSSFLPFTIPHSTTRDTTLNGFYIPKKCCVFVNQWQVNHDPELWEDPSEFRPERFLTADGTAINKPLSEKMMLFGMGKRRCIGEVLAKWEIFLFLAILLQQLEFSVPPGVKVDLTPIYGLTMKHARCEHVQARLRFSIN
On the % scale 0 is the no-effect control and ±100 the full control effect.

SMILES	AC50	activity, negative = inhibition
CC(C)c1ccc(C(O)(C(=O)O)c2ccc(C(C)C)cc2)cc1	–	-8.75% [at 11.4 µM]
C[C@@]12CC[C@H]3[C@H](CC=C4C[C@@H](O)CC[C@@]43C)[C@@H]1CC[C@@H]2N(CCO)CCO	–	-4.6% [at 11.4 µM]
C/C=C1\C[N@@+]2(C)CC[C@@]34C(=C(C=O)[C@H]1C[C@H]32)Nc1ccccc14	–	-4.2% [at 25.6 µM]
CN1[C@@H]2CC[C@H]1CC(O[C@@H](c1ccccc1)c1ccc(Cl)cc1)C2 (stereo not given in full)	–	-6.52%
CC[C@@H]1CN2CCc3cc(OC)c(OC)cc3[C@H]2C[C@@H]1C[C@@H]1NCCc2cc(O)c(OC)cc21	–	-7.35% [at 25.6 µM]
CC(=O)NBr	–	-8.01%
CC(C)CCC[C@@H](C)[C@@H]1CC[C@@H]2[C@H]3CC[C@H]4C[C@@H](N)CC[C@@]4(C)[C@@H]3CC[C@]21C	–	3.33% [at 11.4 µM]
CN1CCCC2(CCN(C(=O)c3ccncc3)CC2)C1	–	-14%
Cn1c(O)c(C(=N)COc2ccccc2)c(=O)n(C)c1=O	6.31 µM (active)	–
CN1CC[C@@]2(CCCN(C(=O)c3ccco3)C2)C1	–	7.97%
CCN(CC)CCn1ncc2c(N)ncnc21	–	-6.04% [at 11.4 µM]
CCOP(=O)(OCC)C(NC(C)=O)C(Cl)(Cl)Cl (stereo not given)	–	1.98%
O=C(Nc1cccc(F)c1)N1CCC2(CC1)CCN(C(=O)Oc1ccccc1)CC2	–	-13.8%
CC(C)CCC1(CCN)C(=O)NC(=O)NC1=O	–	-13.1% [at 11.4 µM]
CCOC(=O)C1Cc2c([nH]c3ccccc23)CN1 (stereo not given)	5.01 µM (active)	–
CCCCc1ccc(-c2nc(NC(=O)C3C4CCC(O4)C3C(=O)O)sc2C)cc1 (stereo not given)	15.8 µM (active)	–
C[C@@]12CC[C@@H]3[C@H](CCC4=CC(=O)CC[C@]43C)[C@@H]1CC[C@@H]2C(=O)Cn1cnc2c(=S)nc[nH]c21	–	-15.8% [at 11.4 µM]
C/C(=C\c1ccc(N(C)C)cc1)[N+](=O)[O-]	1.41 µM (active)	–
CCN1C[C@]2(C)CC[C@@H](O)[C@]34[C@@H]5CC6[C@@H](OC)C[C@@](O)([C@H]5[C@@H]6O)[C@@H](C[C@@H]23)[C@H]14	–	-9.03%
C[C@@H]1O[C@H](O[C@@H]2C=C3CC[C@H]4[C@@H](CC[C@]5(C)[C@@H](c6ccc(=O)oc6)CC[C@]45O)[C@@]3(C)CC2)[C@@H](O)[C@H](O)[C@@H]1O	–	-2.13% [at 25.6 µM]
NC(=O)c1cc(N2CC2)c([N+](=O)[O-])cc1[N+](=O)[O-]	–	-19.6%
O=P(O)(O)CCP(=O)(O)O	–	0.113% [at 11.4 µM]
C[C@@H](Cc1ccc(OCC(=O)O)cc1)NC[C@H](O)c1cccc(Cl)c1	–	-4.97%
CC(C)(C)C(=O)CP(=O)(O)O	–	-9.4% [at 11.4 µM]
CN1CC[C@@]23c4ccccc4N[C@H]1[C@]21CCN(C)[C@@H]3Nc2ccccc21	–	-4.88% [at 25.6 µM]
C/C=C1\C[C@H](C)[C@@](O)(CO)C(=O)OCC2=CCN3CC[C@@H](OC1=O)[C@@H]23	–	-2.57% [at 25.6 µM]
N=C(N)SCc1ccc(Cl)c2ccccc12 (tested in a mixture with another compound)	251 nM (active) and 158 nM (active)	–
N/C(=N\N=C/c1ccc(-c2ccc(O)c(C(=O)O)c2)o1)N[N+](=O)[O-]	–	-7.3%

SMILES	AC50	activity, negative = inhibition
N[C@@H](CP(=O)(O)O)C(=O)O	–	-12.6% [at 11.4 µM]
CCOC(=O)N(c1ccccc1)P1(=S)OCCO1	20 µM (active)	–
CN1[C@@H]2CC[C@H]1CC(O)C2 (stereo not given in full)	–	-12.5% [at 25.6 µM]
CN1CCN(c2ncc3ncc(=O)n(C)c3n2)CC1	12.6 µM (active)	–
Ic1cncc(OC[C@@H]2CCN2)c1	0.398 µM (active)	–
O=C(O)CNC(=O)[C@@H](CS)Cc1ccccc1	–	-4.85% [at 25.6 µM]
NC(CCl)=N[C@H]1CN2CCC1CC2	–	-4.08% [at 11.4 µM]
c1ccc2c(N3CCNCC3)cccc2c1	10 µM (active)	–
COC(=O)c1[nH]c2ccc(Br)cc2c1NC(=O)Oc1ccccc1	0.0631 µM (active)	–
Nc1nc(N)c2nc(CNc3ccc(C(=O)N[C@H](CCC(=O)O)C(=O)O)cc3)cnc2n1	–	-19.4%
Cc1ccc(C2CC(=O)C(C=NCCN3CCN(C(=O)Cc4ccccc4)CC3)=C(O)C2)cc1 (stereo not given)	–	6.67%
CNC[C@H](O)c1ccc(O)c(OC)c1	–	-0.882% [at 25.6 µM]
CN(C)CCOC(=O)COc1ccc(Cl)cc1	10 µM (active)	–
NS(=O)(=O)c1ccc(-c2ccc([As](=O)(O)O)cc2)cc1	–	-0.225% [at 11.4 µM]
O=C(O)Cc1cnc[nH]1	inactive	–
COc1cc2c(c(OC)c1OC)-c1ccc(O)c(=O)cc1[C@H](N)CC2	–	-4.6% [at 25.6 µM]
COC(=O)C[C@](O)(CCCC(C)(C)O)C(=O)O[C@@H]1C(OC)=C[C@]23CCCN2CCc2cc4c(cc2[C@H]13)OCO4	–	-9.9%
O=C(O)[C@H]1CCN1	–	0.0533%
O=C(O)CSCC(=O)O	–	-2.34% [at 11.4 µM]
CC[C@]1([C@H]2O[C@@H]([C@@H]3O[C@](O)(CO)[C@@H](C)C[C@H]3C)C[C@H]2C)CC[C@@H]([C@]2(C)CC[C@@]3(C[C@@H](O)[C@@H](C)[C@@H]([C@H](C)[C@H](OC)[C@H](C)C(=O)O)O3)O2)O1	–	-4.88% [at 25.6 µM]
COc1cc(C(=O)OC2C[C@H]3CC[C@@H](C2)N3C)ccc1O (stereo not given in full)	–	-0.206% [at 25.6 µM]
CCCCN1C(=O)C(C2c3ccccc3C(=O)N2Cc2ccccc2)C(=O)NC1=S (stereo not given)	12.6 µM (active)	–
C[C@H]1CC[C@]2(OC1)O[C@@H]1C[C@@H]3[C@@H]4CC[C@H]5C[C@@H](O)CC[C@]5(C)[C@@H]4CC(=O)[C@@]3(C)[C@H]1[C@@H]2C	–	-5.06% [at 25.6 µM]
CCN(CC)CC#CCOC(=O)[C@@](O)(c1ccccc1)C1CCCCC1	1.26 µM (active)	–
c1ccc2cc(CC3=NCCN3)ccc2c1	–	2.54%
CCOC(C(=O)OCCCN(CC)CC)(c1ccccc1)c1ccccc1	–	-0.835%
CCc1ccccc1NC(=S)NC1CC2CCC(C1)N2Cc1ccco1 (stereo not given)	–	6.19%
